The antibiotic and cytotoxicity screens of Wong et al. (2023)
The campaign covered roughly 39,000 compounds. About 1,500 (3.8%) were called active. Many of the other results were omitted from the sample, so actives are more common in it than they were.

system: HSkMC (human skeletal muscle cells); assay: cytotoxicity call (relative viability < 0.9); conditions: 10 µM

Row | SMILES | cytotoxicity call
1 | COc1ccc(CN(C)C[C@@H]2OCCCC[C@H](C)Oc3ccc(NS(=O)(=O)c4ccc(F)cc4)cc3C(=O)N([C@@H](C)CO)C[C@@H]2C)cc1 | inactive
2 | C[C@@H]1CN([C@H](C)CO)C(=O)c2cc(NC(=O)Nc3ccc4c(c3)OCO4)ccc2O[C@H]1CN(C)C(=O)Nc1cccc2ccccc12 | inactive
3 | COc1ccccc1NC(=O)N(C)C[C@H]1Oc2ncc(C#CCN(C)C)cc2C(=O)N([C@@H](C)CO)C[C@H]1C | inactive
4 | O=[N+]([O-])c1ccc(Oc2ccc(-c3ccccc3)cc2)cc1 | inactive
5 | C[C@H](CO)N1C[C@H](C)[C@H](CN(C)C(=O)Nc2cccc(C(F)(F)F)c2)OCc2ccccc2-c2c(n(C)c3ccccc23)C1=O | active
6 | C[C@H]1CN([C@@H](C)CO)S(=O)(=O)c2ccc(C#CC3CCCC3)cc2O[C@H]1CN(C)C(=O)Cc1ccncc1 | inactive
7 | C[C@H](CO)N1C[C@H](C)[C@H](CN(C)S(=O)(=O)c2ccccc2)Oc2c(NC(=O)C3CCOCC3)cccc2C1=O | inactive
8 | C[C@H]1CN([C@@H](C)CO)C(=O)Cc2cc(NS(C)(=O)=O)ccc2O[C@H]1CN(C)Cc1ccc(C(F)(F)F)cc1 | inactive
9 | Nc1nonc1/C(=N/O)N1CCCCC1 | inactive
10 | C[C@H](CO)N1C[C@H](C)[C@H](CN(C)C(=O)Nc2ccc(-c3ccccc3)cc2)OCc2ccccc2-c2c(n(C)c3ccccc23)C1=O | active
11 | C[C@@H]1CN([C@H](C)CO)C(=O)c2cccc(NC(=O)Nc3ccccc3)c2O[C@H]1CN(C)Cc1ccc(Cl)c(Cl)c1 | inactive
12 | C[C@@H]1CN([C@H](C)CO)C(=O)c2cc(NC(=O)C3CCCCC3)ccc2O[C@@H](C)CCCCO[C@H]1CN(C)S(=O)(=O)c1cccs1 | inactive
13 | CCOC(=O)[C@H]1C/C=C/C[C@H](C(=O)OCC)C(=O)O[C@H]2[C@@H](OC)O[C@H](CO)[C@@H](OC(=O)c3ccc(Br)cc3)[C@@H]2OC1=O | inactive
14 | Cc1noc(C)c1NC(=O)N(C)C[C@H]1OCCCC[C@@H](C)Oc2ccc(NS(=O)(=O)c3ccc(F)cc3)cc2C(=O)N([C@@H](C)CO)C[C@@H]1C | inactive
15 | Cc1ccc(S(=O)(=O)N2C[C@@H](O)COC[C@H]3O[C@@H](CC(=O)N[C@@H]4CCN(Cc5ccccc5)C4)CC[C@@H]32)cc1 | inactive
16 | CCN(CCO)C(=O)C1CN(C(C)=O)C1 | inactive
17 | C[C@@H]1CN([C@@H](C)CO)C(=O)c2cc(NS(=O)(=O)c3cccs3)ccc2O[C@@H](C)CCCCO[C@H]1CN(C)C(=O)Cc1ccccc1 | inactive
18 | C[C@H](CO)N1C[C@H](C)[C@@H](CN(C)Cc2ccc3c(c2)OCO3)Oc2ncc(Br)cc2C1=O | inactive
19 | C[C@@H]1CCCCO[C@H](CN(C)C(=O)Nc2ccccc2)[C@@H](C)CN([C@H](C)CO)C(=O)c2cc(NC(=O)Nc3ccc(F)cc3)ccc2O1 | inactive
20 | C[C@H](CO)N1C[C@H](C)[C@H](CN(C)C(=O)c2ccc(N3CCN(C)CC3)cc2)OCc2cn(nn2)CCCC1=O | inactive
21 | C[C@@H]1CCCCO[C@H](CN(C)C(=O)Nc2ccc3c(c2)OCO3)[C@@H](C)CN([C@@H](C)CO)C(=O)c2cc(NS(=O)(=O)c3cccs3)ccc2O1 | inactive
22 | COc1ccc(cc1)S(=O)(=O)N1CC[C@]2(CC1)CN([C@@H](CO)c1c2c2ccc(cc2n1C)OC)C(=O)CN(C)C | inactive
23 | C[C@@H]1CN([C@H](C)CO)C(=O)c2cccc(NC(=O)Nc3ccc4c(c3)OCO4)c2O[C@H]1CN(C)Cc1ccc(Oc2ccccc2)cc1 | active

Row | SMILES | cytotoxicity call
24 | CN(C)C(=O)C[C@@H]1CC[C@@H]2[C@H](COC[C@H](O)CN2S(=O)(=O)c2ccc(Oc3ccccc3)cc2)O1 | inactive
25 | COc1ccc(S(=O)(=O)Nc2ccc3c(c2)CC(=O)N([C@H](C)CO)C[C@H](C)[C@H](CN(C)Cc2ccc(-c4ccccc4)cc2)O3)cc1 | inactive
26 | CO[C@H](CN(C)C(=O)c1ccc2c(c1)OCO2)[C@@H](C)CN([C@H](C)CO)S(=O)(=O)c1ccc(C)cc1 | inactive
27 | C[C@H](CO)N1C[C@H](C)[C@@H](CN(C)S(=O)(=O)c2cccs2)Oc2ccc(NS(C)(=O)=O)cc2C1=O | inactive
28 | C[C@@H]1CN([C@H](C)CO)C(=O)c2cc(NS(=O)(=O)c3ccccc3)ccc2O[C@@H]1CN(C)S(C)(=O)=O | inactive
29 | Cc1noc(C)c1S(=O)(=O)Nc1ccc2c(c1)C(=O)N([C@H](C)CO)C[C@H](C)[C@H](CN(C)S(=O)(=O)c1cn(C)cn1)OCCCC[C@@H](C)O2 | inactive
30 | C[C@H]1CN([C@@H](C)CO)C(=O)c2cc(NS(=O)(=O)c3ccccc3)ccc2O[C@H]1CN(C)Cc1ccc(Oc2ccccc2)cc1 | inactive
31 | C[C@@H]1CN([C@@H](C)CO)C(=O)c2cc(NC(=O)Nc3ccccc3)ccc2O[C@@H]1CN(C)Cc1ccc(-c2ccccc2)cc1 | active
32 | CCOC(=O)[C@H]1C/C=C/C[C@H](C(=O)OCC)C(=O)O[C@H]2[C@@H](OC)O[C@H](COC(=O)NCCCCCC(=O)NO)[C@@H](OC(=O)Nc3ccccc3)[C@@H]2OC1=O | inactive
33 | C[C@@H]1CN([C@@H](C)CO)C(=O)Cc2cc(NC(=O)Nc3ccc(C(F)(F)F)cc3)ccc2O[C@@H]1CN(C)Cc1ccc(C(F)(F)F)cc1 | active
34 | C[C@@H]1CCCCO[C@H](CN(C)Cc2ccc(C(=O)O)cc2)[C@H](C)CN([C@@H](C)CO)C(=O)c2cc(NC(=O)c3ccccc3)ccc2O1 | inactive
35 | COc1cc(O)cc(OC)c1O[C@@H]1O[C@H](CO)[C@@H](O)[C@H](O)[C@H]1O | inactive
36 | C[C@H](NC(=O)C[C@@H]1C[C@@H]2c3cc(NC(=O)Nc4ccc(C(F)(F)F)cc4)ccc3O[C@@H]2[C@@H](CO)O1)c1ccccc1 | inactive
37 | Cc1noc(C)c1NC(=O)Nc1ccc2c(c1)C(=O)N([C@H](C)CO)C[C@H](C)[C@H](CN(C)C(=O)Nc1cccc3ccccc13)OCCCC[C@H](C)O2 | active
38 | C[C@@H]1CCCCO[C@@H](CN(C)CC2CCCCC2)[C@H](C)CN([C@H](C)CO)C(=O)c2cc(NC(=O)CCC(F)(F)F)ccc2O1 | inactive
39 | C[C@@H]1CCCCO[C@@H](CN(C)C(=O)Nc2ccccc2)[C@@H](C)CN([C@H](C)CO)C(=O)c2cc(NC(=O)Nc3ccccc3)ccc2O1 | inactive
40 | C[C@@H]1CN([C@H](C)CO)C(=O)c2cccc(NC(=O)c3ccc(-c4nccs4)cc3)c2O[C@H]1CN(C)Cc1ccc(Oc2ccccc2)cc1 | inactive
41 | CCCCCCCCCC[C@@H](O)[C@H]1C=C[C@@H]2C(=O)N(c3ccccc3)C(=O)[C@@H]2N1Nc1ccc([N+](=O)[O-])cc1 | active
42 | COCCOC(=O)N1C(=O)[C@@]2(c3cc(C#Cc4ccc(OC)cc4)ccc31)[C@H](c1ccc(O)cc1)N1[C@H](c3ccccc3)[C@H](c3ccccc3)OC(=O)[C@H]1[C@@H]2C(=O)NC[C@H](O)c1ccccc1 | inactive
43 | C[C@H](CO)N1C[C@H](C)[C@H](CN(C)C(=O)Nc2ccc(C(F)(F)F)cc2)Oc2c(NC(=O)Nc3cccc4ccccc34)cccc2C1=O | inactive
44 | O=C(C[C@@H]1CC=CC[C@H](NC(=O)OCC2c3ccccc3-c3ccccc32)C(=O)OC[C@H](Cc2ccccc2)NC1=O)N[C@H](CO)Cc1ccccc1 | inactive
45 | COCCN1CCC(N(Cc2ccc(-c3ccc(C(F)(F)F)cc3)cc2)C(=O)Cn2c(SCc3cccc(F)c3F)cc(=O)c3ccccc32)CC1 | active
46 | C[C@@H]1CN([C@@H](C)CO)C(=O)c2cc(NC(=O)Nc3ccc(C(F)(F)F)cc3)ccc2O[C@H]1CN(C)Cc1ccc(C(=O)Nc2ccccc2N)cc1 | inactive

Row | SMILES | cytotoxicity call
47 | COc1ccc(S(=O)(=O)Nc2ccc3c(c2)C(=O)N([C@@H](C)CO)C[C@H](C)[C@H](CN(C)Cc2ccc(Cl)c(Cl)c2)O3)cc1 | inactive
48 | COc1ccc(S(=O)(=O)Nc2cccc3c2O[C@H](CN(C)S(=O)(=O)c2ccc(C)cc2)[C@@H](C)CN([C@H](C)CO)C3=O)cc1 | inactive
49 | C[C@@H]1CN([C@@H](C)CO)C(=O)Cc2cc(NC(=O)Nc3ccccc3)ccc2O[C@H]1CN(C)Cc1ccc(C(F)(F)F)cc1 | active
50 | C[C@@H]1CN([C@H](C)CO)C(=O)c2cc(NS(=O)(=O)c3cn(C)cn3)ccc2O[C@H]1CN(C)Cc1ccc2c(c1)OCO2 | inactive
51 | COCC(=O)N1C[C@@H](C)[C@@H](OC)CN(C)C(=O)c2cc(NC(=O)c3ccc(OC)cc3)ccc2OC[C@@H]1C | inactive
52 | COc1ccc(NC(=O)N(C)C[C@@H]2Oc3ccc(NS(=O)(=O)c4c(C)noc4C)cc3CC(=O)N([C@@H](C)CO)C[C@H]2C)cc1 | inactive
53 | COc1ccc(CN(C)C[C@@H]2OCCCC[C@H](C)Oc3ccc(NC(=O)CCC(F)(F)F)cc3C(=O)N([C@@H](C)CO)C[C@@H]2C)cc1 | inactive
54 | COc1ccc(-c2ccc3n(c2=O)C[C@@H]2[C@@H](CO)[C@H](C(=O)NCC4CC4)[C@H]3N2S(C)(=O)=O)cc1 | inactive
55 | C[C@@H]1CN([C@@H](C)CO)C(=O)c2cc(NC(=O)Nc3ccc(C(F)(F)F)cc3)ccc2O[C@@H](C)CCCCO[C@H]1CN(C)Cc1ccc(Cl)c(Cl)c1 | inactive
56 | C[C@H](CO)N1C[C@H](C)[C@@H](CN(C)C(=O)Nc2cccc3ccccc23)OCCCC[C@H](C)Oc2ccc(NS(=O)(=O)c3cccs3)cc2C1=O | active
57 | CN(C)c1cncc(C(=O)O)c1 | inactive
58 | Cc1ccc(S(=O)(=O)Nc2ccc3c(c2)C(=O)N([C@H](C)CO)C[C@H](C)[C@H](CN(C)S(=O)(=O)c2ccccc2)O3)cc1 | inactive
59 | C[C@@H]1CCCCO[C@H](CN(C)Cc2ccc3c(c2)OCO3)[C@@H](C)CN([C@H](C)CO)C(=O)c2cc(NC(=O)Nc3cccc4ccccc34)ccc2O1 | inactive
60 | CCCC#Cc1ccc2c(c1)O[C@@H](CN(C)Cc1ccc3c(c1)OCO3)[C@H](C)CN([C@H](C)CO)S2(=O)=O | inactive
61 | C[C@@H]1CN([C@@H](C)CO)C(=O)c2cccc(NC(=O)Nc3ccc(F)cc3)c2O[C@H]1CN(C)Cc1ccc(-c2ccccc2)cc1 | active
62 | O=S1(=O)CCC(O)CC1 | inactive
63 | C[C@@H]1CN([C@@H](C)CO)C(=O)c2cc(NC(=O)Nc3ccc(C(F)(F)F)cc3)ccc2O[C@@H]1CN(C)Cc1ccc(C(=O)Nc2ccccc2N)cc1 | inactive
64 | C[C@H]1CN([C@@H](C)CO)C(=O)Cc2cc(NC(=O)Cc3cn(C)c4ccccc34)ccc2O[C@H]1CN(C)Cc1ccc(C(=O)Nc2ccccc2N)cc1 | inactive
65 | Cc1noc(C)c1NC(=O)Nc1cccc2c1O[C@H](CN(C)Cc1ccc(C(F)(F)F)cc1)[C@H](C)CN([C@H](C)CO)C2=O | inactive
66 | NC(=O)CSc1ncn(-c2ccccc2)n1 | inactive
67 | COc1ccc(NC(=O)Nc2cccc3c2O[C@@H](CN(C)Cc2ccc(Oc4ccccc4)cc2)[C@@H](C)CN([C@@H](C)CO)C3=O)cc1 | inactive
